Compounds without any hit were thinned out: in the full panel of roughly 83,000, 20% have a hit.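 Assay: single dose, 48 h. Readout: percent growth (0 = no net growth; negative = cell death). Active: <10.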 Values without a mark were called inactive. Activity calls are given as the source filed them.

What all share (experiment): NCI-60 one-dose screen, 48 h (100 = growth as untreated, 0 = no growth, -100 = all killed)
What all share (settings): 10 µM unless noted

For assay [1], the system named is SK-MEL-2 melanoma.
Assay [2] deals with EKVX NSCLC.
The subject of assay [3] is SN12C renal.
Assay [4] relates to UO-31 renal.
Assay [5] concerns TK-10 renal.
Assay [6] relates to ACHN renal.
Assay [7] has as its system CAKI-1 renal.
Assay [8] relates to A498 renal.
The subject of assay [9] is CCRF-CEM leukemia.
The subject of assay [10] is MOLT-4 leukemia.
For assay [11], the system named is RPMI-8226 leukemia.
Assay [12] relates to OVCAR-8 ovarian.
Assay [13] deals with OVCAR-5 ovarian.
The subject of assay [14] is OVCAR-4 ovarian.
The test system of assay [15] is SK-OV-3 ovarian.
Assay [16] deals with IGROV1 ovarian.
Assay [17] concerns OVCAR-3 ovarian.
In assay [18] the test system is HS 578T breast.
Assay [19] deals with NCI/ADR-RES ovarian.
Assay [20] deals with SR leukemia.

For `CSC1=Nc2c(c(C)c(-c3ccccc3)n2CCCC(=O)O)C2=NC(=O)C[C@H](C)N12`, the growth is 107% in [1]; 92.8% in assay [2]; 122% in assay [3]; 88.6% in assay [4]; 118% in assay [5]; 121% in [6]. The growth in assay [7] is 103%; in assay [8], 128%; in assay [9] it was 98.4%; in assay [10] it was 104%; in assay [11] it was 93.6%; in assay [12], 110%. Moreover, the growth was 107% in [13]; 93% in assay [14]; 130% in assay [15]; 97.5% in [16]; 119% in assay [17]; 98.1% in [18]. In assay [19], the growth was 104%.
Consider `C=C(C)[C@@H]1CC[C@]2(C(=O)N3CCN(C)CC3)CC[C@]3(C)[C@H](CC[C@@H]4[C@@]5(C)CC[C@H](OC(=O)c6ccccc6C(=O)O)C(C)(C)[C@@H]5CC[C@]43C)[C@@H]12`, for which the growth was 107% in assay [1]; 98.4% in assay [2]; 93.5% in [3]; 77.7% in assay [4]; 106% in [5]; 100% in assay [6]. In addition, the growth is 83.9% in [7]; 74.9% in assay [8]; 97.1% in assay [9]; 88.7% in [10]; 90.5% in [20]; 96.7% in assay [11]. Moreover, the growth was 104% in assay [12]; 104% in assay [13]; 104% in [15]; 97.9% in assay [16]; 110% in assay [17]; 94.7% in [18]. The growth in assay [19] was 104%.
`CN(CCCNC(=O)CCOCCOCCOCCNC(=O)Cc1ccc2ccc3cccc4ccc1c2c34)CCCNc1cc(-c2ccc3ccccc3c2)nc2ccccc12`: the growth in [1] is -70.4% (active); in assay [2], -65.8% (active); in assay [3] it was -75.3% (active); in [4] it was -73.4% (active); in assay [5] it was -84.2% (active); in assay [6], -78.8% (active). Moreover, the growth was -82.4% (active) in assay [7]; -86.6% (active) in assay [8]; -78.6% (active) in [9]; -83.7% (active) in [10]; -74.8% (active) in [20]; -48.9% (active) in assay [11]. Moreover, the growth in assay [12] is -37.4% (active); in assay [13], -86.4% (active); in assay [15], -96.8% (active); in assay [16] it was -43.8% (active); in assay [17], -92% (active); in assay [18], -58.9% (active). Further, the growth in [19] was 8.51% (active).
Regarding `COc1ccc(/C=C/C(=O)c2cc3c(N)c(C(=O)Nc4cccc(Cl)c4C)sc3nc2C)cc1`, the growth was 51.6% in assay [1]; 44.5% in [2]; 4.97% (active) in assay [3]; 22.9% in assay [4]; 28.7% in assay [5]; 17.7% in assay [6]. Also, the growth in [7] is 13.2%; in [8], 4.47% (active); in [9] it was 10.9%; in [10] it was 19%; in assay [20], 16.2%; in assay [11] it was -11.8% (active). Further, the growth in assay [12] was -8.6% (active); in [13] it was 27.6%; in assay [15], 23.8%; in [16] it was 21.9%; in assay [17], 8.05% (active); in assay [18], 6.35% (active). Besides, the growth in [19] is -25.5% (active).
Regarding `C=C1C(=O)O[C@H]2[C@H]1CC/C(COC(=O)c1ccc(C(=O)O)s1)=C\CC[C@@]1(C)O[C@@H]21`, the growth in assay [1] is 49.5%; in [2] it was 34.2%; in assay [3], -8.57% (active); in assay [4], 29%; in [5], 13.1%; in [6], 17.4%. In addition, the growth was 8.39% (active) in assay [7]; 104% in assay [8]; -28.7% (active) in assay [9]; -7% (active) in [10]; -12.8% (active) in [20]; -25.9% (active) in [11]. Further, the growth in assay [12] was 17.9%; in [13], 48.6%; in assay [15], 96.6%; in assay [16], -26.8% (active); in [17] it was 0.215% (active); in assay [18], 37.6%. Besides, the growth in assay [19] was 42%.
`COc1cc(OC)c2sc(-c3ccc(-n4cncc4-c4cc(OC)c(OC)c(OC)c4)cc3)nc2c1`: the growth in [1] is 55.4%; in [2] it was 58.7%; in assay [3], 68.7%; in assay [4], 41%; in assay [5] it was 66.1%; in assay [6], 70.2%. Moreover, the growth in assay [7] is 24.3%; in [8], 48.5%; in [9] it was 56.6%; in [10], 32.1%; in assay [11] it was 27.3%; in assay [12], 76.1%. The growth in assay [13] was 81.3%; in assay [14] it was 50.2%; in assay [15] it was 88.8%; in [16], 63.9%; in assay [17] it was 35.1%; in assay [18], 62.2%. The growth in [19] was 60.6%.
Turning to `O=C(Cc1cccc(OC(F)(F)F)c1)Nc1ccc(CCCCc2nnc(NC(=O)Cc3ccccn3)s2)nn1`, the growth in [1] is 116%; in [2], 73.8%; in assay [3] it was 68.5%; in assay [4] it was 45.1%; in [5], 65%; in assay [6], 70%. The growth was 70.4% in assay [7]; 20.6% in [8]; 43% in [9]; 43.8% in assay [10]; 6.13% (active) in assay [11]; 65% in assay [12]. Moreover, the growth in [13] is 86.7%; in [14], 76.3%; in assay [15] it was 75.1%; in assay [16], 78.9%; in assay [17], 87.3%; in [18], 79.3%. In addition, in [19], the growth is 85.6%.
